From PubChem BioAssay
TSG101-PTAP inh = qHTS Assay for Iinhibitors of HIV-1 Budding by Blocking the Interaction of PTAP/TSG101; 340,000 tested, under 10 active; Tumor susceptibility gene 101 protein (Homo sapiens), Q99816; Fluorescence polarization, FITC-PTAP peptide / Tsg101 binding; Potency, µM (titrated, usually from 115 µM), without a hit: at the highest dose activity change, negative = inhibition, usual class: inhibitors; active = well fitted inhibition curve with a large enough effect in the main read-out, with a control signal flat, not every such curve was filed as active; inconclusive = small, poorly fitted or top-dose-only effect, or effect the other way, or a change in a side signal; inactive = no such curve, though single readings can be large or run the other way; also: % of control where 0% means no effect
Target sequence (Q99816 whole entry, looked up): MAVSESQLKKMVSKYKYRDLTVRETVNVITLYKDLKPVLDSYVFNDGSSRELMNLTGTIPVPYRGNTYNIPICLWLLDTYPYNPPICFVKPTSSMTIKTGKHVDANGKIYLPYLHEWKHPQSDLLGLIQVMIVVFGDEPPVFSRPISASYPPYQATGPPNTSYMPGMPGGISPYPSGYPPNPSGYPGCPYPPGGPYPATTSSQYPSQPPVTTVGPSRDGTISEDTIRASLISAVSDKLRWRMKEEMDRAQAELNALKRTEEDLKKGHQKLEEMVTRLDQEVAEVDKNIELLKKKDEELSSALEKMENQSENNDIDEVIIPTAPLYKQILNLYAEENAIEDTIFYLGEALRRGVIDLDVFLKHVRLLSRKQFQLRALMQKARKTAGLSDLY
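Compounds were pin-transferred onto Tsg101 binding domain (10 uM final) in HEPES pH 7.5 buffer, then FITC-PTAP peptide was added at 50 nM final. After 20 min at RT, polarization reported peptide displacement across a qHTS concentration series.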
SW480 rereplic = A quantitative high throughput screen for small molecules that induce DNA re-replication in SW480 colon adenocarcinoma cells | SW480 DNA re-replication, Hoechst DNA content imaging, 48 h | Potency, µM (titrated, usually from 46.1 µM), for the others: top-dose re-replication activation, most hits filed as activators | hit rate 1.8% among 340,000 | AID 624297, 2012; also: % of control where 0% means no effect; nearly all actives have a fitted effect of over 55% in size
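Hoechst fluorescence of nuclei (405 nm excitation, 500-530 nm emission) measured by plate-scanning imager after 48 hr compound exposure at 37 C; re-replication scored as increased number of nuclei with elevated intensity.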
KB-V1 MDR tox = qHTS assay for MDR1-selective chemotherapeutics: Primary screen using the drug-selected MDR subline cells KB-V1; KB-V1 MDR cells viability, CellTiter-Glo, 72 h; hit rate 3.4% among 400,000; Potency, µM (top dose mostly 46.1 µM), most hits filed as cytotoxic; also: % is scaled to controls: 0 for no effect and ±100 for the full control effect; nearly all actives have a fitted effect of over 60% in size
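Cells of the MDR subline KB-V1 are plated, dosed with compound at multiple concentrations, and incubated 72 h at 37 degrees C; CellTiter-Glo is then added and luminescence read after 10 min.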
KB-3-1 cytotox = qHTS assay for MDR1-selective chemotherapeutics: Primary screen using the parental adenocarcinoma cell KB-3-1; Potency, µM (top dose mostly 46.1 µM), actives largely listed as cytotoxic; hit rate 1.4% among 400,000; KB-3-1 viability, CellTiter-Glo ATP luminescence, 72 h; also: % is scaled to controls: 0 for no effect and ±100 for the full control effect; nearly all actives have a fitted effect of over 60% in size
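Screening of KB-3-1 cells (DMEM, 10% FBS, phenol-red free) ran from lowest to highest compound concentration; after 72 h at 37 °C viability was read luminescently and curves fitted.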
PINK1 expr mod = A Quantitative High throughput Screen to Identify Chemical Modulators of PINK1 Expression. PINK1 immunofluorescence, high-content cytometry, 24 h. Potency, µM (series often up to 76.6 µM), inactives show top-dose activation (PINK1 increase), usual class: activators. hit rate 0.2% among 410,000. AID 624263, 2012; active = well fitted activation curve with a large enough effect; inconclusive = small, poorly fitted or top-dose-only effect; cell line not stated here; also: % of control where 0% means no effect; nearly all actives have a fitted effect of over 65% in size
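Cells are seeded, rested 12 hours, then given compound at five concentrations or DMSO for 24 hours. After fixation, blocking and antibody staining, PINK1 amount and mitochondrial localization are scored; CCCP serves as control.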
MCF10A rereplic = A quantitative high throughput screen for small molecules that induce DNA re-replication in MCF 10a normal breast cells; MCF 10A DNA re-replication, Hoechst nuclear intensity, 48 h; Potency, µM (series often up to 46.1 µM), inactives show top-dose activity, positive = re-replication, hits mostly activators; hit rate 2.9% among 350,000; also: % of control where 0% means no effect; nearly all actives have a fitted effect of over 50% in size
* = called active by the depositor; i = inactive; ? = inconclusive; · = no result given; ! = not confirmed by another sample; [ ] = remark or other dose. Shown are actives, neighbours in structure and some others; about 6.8% of the full set was active somewhere. Unless noted, calls follow the shape of the dose curve; as a rule, active = well fitted curve in the direction sought with a large enough effect; inconclusive = small, poorly fitted or top-dose-only effect, or another doubt; inactive = no such curve, though single readings can be large; an effect the other way counts as inactive or inconclusive. Potency is read from the fitted curve at half-maximal effect.

SMILES | TSG101-PTAP inh | SW480 rereplic | KB-V1 MDR tox | KB-3-1 cytotox | PINK1 expr mod | MCF10A rereplic
CCN(CC(=O)Nc1ccc2c(c1)OCCO2)C(=O)/C=C/c1ccc([N+](=O)[O-])cc1 | -2% | -2% | 21µM* | i | -1% | 21%
O=S(=O)(c1ccc(OCC(O)CNC23CC4CC(CC(C4)C2)C3)c(Cl)c1)N1CCOCC1 (stereo unspecified) | -1% | 16µM* | ? | ? | 1% | ?
CCNc1nc(NCC)nc(SCCOC(=O)Nc2ccccc2)n1 | -3% | 0% | i | i | -3% | 7%
O=C(COc1ccc(F)cc1)Nc1ccc2nc(SCC(=O)N3CCOCC3)sc2c1 | · | · | · | · | 1% | ·
O=C(c1ccc(N2CCC(NCCCn3ncc4ccccc43)CC2)cc1)N1CCOCC1 | · | · | · | · | 0% | ·
COc1cc2cc(CNc3ccc(C)cc3)c(=O)n(CC(=O)Nc3ccc(F)cc3F)c2cc1OC | · | · | · | · | 3% | ·
Cc1ccc(NC(=O)c2ccc(NCCc3ccccc3)c([N+](=O)[O-])c2)cc1F | ? | 4% | i | ? | ? | 18µM*
CCCCCNC(=O)CCn1c(=O)[nH]c2ccccc2c1=O | · | · | i | i | 8% | ·
O=C(CSc1nc(-c2ccccc2)c(-c2ccccc2)[nH]1)NCc1ccco1 | -7% | 12µM* | 10µM* | ? | 5%[38.3 µM] | 15µM*
O=C(Cc1ccccc1[N+](=O)[O-])NCC1(c2cccc3c2OCO3)OCCO1 | -10% | 1% | 18µM* | i | -4% | -2%
O=C(NC(=S)Nc1ccc(N2CCOCC2)c(Cl)c1)c1cncc(Br)c1 | -6% | ? | ? | i | -1% | 8%
Cc1ccc2nc(N3CCC(C(=O)N4CCN(c5cccc(C)c5C)CC4)CC3)[nH]c2c1 | · | · | i | ? | 1% | ·
Cc1ccc(CNC(=O)/C=C/c2ccc(S(=O)(=O)N3CCOCC3)cc2)cc1 | 1% | 0.82µM* | i | i | 0% | ?
Cc1ccc(NC(=O)CCNS(=O)(=O)c2cc(Br)cnc2N)cc1Cl | -3% | 7% | 13µM* | ? | 12% | 18µM*
CN(C)S(=O)(=O)c1ccc(Cl)c(C(=O)Nc2ccccc2[N+](=O)[O-])c1 | 0% | -39% | 16µM* | i | 1% | -2%
CC(C)C1N=C2c3ccccc3N=C(SCc3cc(=O)n4cc(Cl)ccc4n3)N2C1=O (stereo unspecified) | -7% | -1% | 23µM* | ? | -1% | 13%
CCOC(=O)N1CCN(Cc2ccc3c(c2)CN(C(=O)c2ccc(C#CC(C)(C)O)o2)CCO3)CC1 | · | · | · | · | 1% | ·
CCC(C(=O)NCCc1ccc(OC)c(OC)c1)n1nc(C)c2sc3ccccc3c2c1=O (stereo unspecified) | · | · | i | i | 0% | ·
CS(=O)(=O)N1CCN(c2ccc(NC(=O)c3ccc(-c4ccc(Cl)cc4)o3)cc2)CC1 | -6% | 1% | i | i | 14µM* | ?
CCCCOc1ccc(S(=O)(=O)Nc2cccc(-c3ccc(N4CCOCC4)nn3)c2)cc1 | · | · | ? | i | 0% | ·
CCn1nc(NC(=O)c2cccnc2)c2cc3ccccc3nc21 | -3% | 3% | ? | ? | 2%[38.3 µM] | ?
O=C(Nc1ccn(-c2ccccc2)n1)c1ccc(Cl)cc1 | -4% | -1% | 18µM* | i | -1% | ?
Cc1ccc(-c2[nH]c3ccccc3c2C(C[N+](=O)[O-])c2ccco2)cc1 (stereo unspecified) | 1% | ? | 21µM* | i | ? | 18µM*
Cc1ccc(NNC(=O)c2sccc2Cl)c(C)c1 | · | · | · | · | 2% | ·
Cc1ccc2c(c1)N(C(=O)N1CCC(C(=O)NCCc3ccc(Cl)cc3)CC1)CC(C)O2 (stereo unspecified) | · | · | i | i | 0% | ·
SMILES | TSG101-PTAP inh | SW480 rereplic | KB-V1 MDR tox | KB-3-1 cytotox | PINK1 expr mod | MCF10A rereplic
O=C(Nc1ccncc1)C1CCN(S(=O)(=O)c2ccc(Cl)c(C(F)(F)F)c2)CC1 | -1% | 0% | ? | 5.8µM* | 5% | ?
Cc1cc(NC(=O)CCCS(=O)(=O)c2nc(-c3cccs3)cc(C(F)(F)F)n2)no1 | -4% | ? | i | 13µM* | -3% | 4.1µM*
Fc1ccc(/C=N/Nc2nccnc2Cl)cc1 | -2% | -2% | i | ? | 1% | 5%
CC1(C)CC(=O)C2=C(C1)NC1=C(C(=O)c3ccccc31)C2c1ccccc1 (stereo unspecified) | -3% | 0% | 16µM* | ? | 2% | 16%
Cn1c(SCc2c(F)cccc2Cl)nnc1-c1cccs1 | -7% | ? | i | ? | -4% | 6.5µM*
CCOc1ccc(NC(=O)CSc2oc(-c3ccco3)nc2S(=O)(=O)c2ccc(Cl)cc2)cc1 | · | · | i | i | 0% | ·
O=C(NCCCn1ccnc1)c1cccc(Br)c1 | -8% | 26µM* | i | i | 1% | -5%
Cc1ccc(NC(=O)C(c2ccccc2)N2CCN(CC(=O)NC3CC3)CC2)cc1 (stereo unspecified) | 0% | -1% | 21µM* | i | 4% | -3%
Cc1cccc(C2=NN(c3ccc(Br)cc3)[C@@H](C(=O)N3CCOC3=O)[C@@H]2C)c1 | -9% | ? | i | i | 0% | 5.2µM*
CC1(c2ccccc2)CC(C)(C)N2C(=O)C3(C(C#N)=C(N)Oc4cc(O)ccc43)c3cccc1c32 (stereo unspecified) | · | 6% | 21µM* | i | -3%[38.3 µM] | ?
COc1ccccc1NC(=O)c1cc2cc3ccc(OC)c(Cl)c3nc2s1 | · | · | · | · | 2% | ·
Cn1c(SC/C=C/c2ccccc2)nnc1-c1cccs1 | -7% | -3% | i | i | -2% | 2%
CC(NC(=O)c1ccc(Nc2nc3ccccc3n3nnnc23)cc1)c1ccccc1 (stereo unspecified) | · | · | i | i | 2% | ·
COc1ccc(C)cc1NC(=O)Cn1c(=O)oc2cc(S(=O)(=O)N3CCCCC3)ccc21 | · | · | i | i | 6% | ·
CCOCCCNC(=O)c1ccc2c(=O)n(CCc3ccc(OC)c(OC)c3)c(=O)[nH]c2c1 | · | · | i | i | 2% | ·
